Drawing on PubChem BioAssay (NCI), this text covers growth for 14 molecules.

What all share (experiment): NCI-60 one-dose screen, 48 h (100 = growth as untreated, 0 = no growth, -100 = all killed)
Common to all, as to settings: 10 µM unless noted

Assay [1] concerns NCI-H23 lung.
The subject of assay [2] is NCI-H226 lung.
In assay [3] the test system is NCI-H322M lung.
Assay [4] concerns HOP-62 NSCLC.
Assay [5] concerns NCI-H460 lung.
The subject of assay [6] is HOP-92 NSCLC.
The subject of assay [7] is A549/ATCC NSCLC.
Assay [8] concerns 786-0 renal.
Assay [9] concerns COLO 205 colon.
Assay [10] relates to NCI-H522 lung.

Molecules are shown by their SMILES. Compounds without any hit were thinned out: in the full panel of roughly 83,000, 20% have a hit.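 48-hour exposure, single concentration, 96-well plates; percent growth endpoint where 0 means no net growth. Active: below 10.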 A number with no mark means an inactive call. Activity calls are given as the source filed them.

Regarding `O=C(N=Nc1c(O)[nH]c2ccccc12)Nc1ccc(F)cc1`, the growth in assay [1] is 96.8%; in [2], 91.7%; in assay [3], 93.8%; in assay [4] it was 83.2%; in assay [5], 108%; in [6] it was 94%. For the same molecule, the growth in [7] is 87.5%; in assay [8], 97.3%; in assay [9] it was 103%.
Consider `O=C1NC(=O)/C(=C/c2c(-c3ccccc3)nc3sc(COc4ccccc4)nn23)S1`, for which the growth is 86% in assay [1]; 93.5% in assay [2]; 96% in assay [3]; 102% in assay [4]; 102% in assay [5]; 66.4% in assay [6]. The growth in assay [7] was 96.6%; in [8] it was 81.6%; in assay [9] it was 132%.
Turning to `C[C@]1(O)CC(=O)[C@]2(O)C3=C(C=C[C@]2(O)C1)C(=O)c1c(O)cccc1C3=O`, the growth is -6.78% (active) in assay [1]; 89.3% in assay [2]; 86.1% in assay [3]; 49% in [4]; 74.9% in [5]; -12.2% (active) in assay [6]. For the same molecule, the values for the growth in assay [8] and in assay [9] were 9.83% (active) and -81.3% (active), respectively.
Regarding `Cc1ccc(N2C(=O)CCC2=O)cc1`, the growth in [1] is 101%; in assay [2], 105%; in assay [3], 104%; in assay [4], 99.2%; in [5], 99.7%; in assay [6], 96.3%. For the same molecule, the growth in assay [7] is 102%; in assay [8] it was 97.4%; in assay [9], 107%.
Take `CC1(C)[C@@H](O[C@@H]2OC[C@@H](O[C@@H]3O[C@H](CO)[C@@H](O)[C@H](O)[C@H]3O[C@@H]3OC[C@@H](O)[C@H](O)[C@H]3O)[C@H](O)[C@H]2O[C@@H]2O[C@H](CO)[C@@H](O)[C@H](O)[C@H]2O)CC[C@]2(C)[C@H]3CC[C@]45OC[C@@]6(CC[C@](C)(C=O)C[C@H]64)[C@H](O)C[C@@]5(C)[C@]3(C)CC[C@@H]12`: the growth was -55.1% (active) in assay [1]; -65.2% (active) in assay [2]; -86.9% (active) in [3]; -82.9% (active) in assay [4]; -63% (active) in assay [5]; -63.7% (active) in assay [6]. In addition, the growth is -89.7% (active) in assay [10], -75% (active) in [8] and -93.9% (active) in assay [9].
For `COc1cc(Cl)c(C)cc1NC(=O)c1cc2ccccc2cc1O`, the growth in assay [1] is 2% (active); in [2], 13.3%; in assay [3], 9.8% (active); in [4], 26.5%; in assay [5], 6.83% (active); in assay [6], -15.4% (active). In addition, the growth in assay [8] is 14.1%; in assay [9], 86.9%.
For the molecule `Cc1ccc(/C=C/C(=O)c2cccc(OCCCOc3cccc(C(=O)/C=C/c4ccc(C)cc4)c3)c2)cc1`, the growth in assay [1] was 69.5%; in assay [2], 77.5%; in assay [3] it was 85.1%; in assay [4], 102%; in assay [5], 75.9%; in [6] it was 92.5%. Also, the growth in assay [7] was 81.2%; in assay [8], 57.9%; in [9], 90.9%.
In the case of `O=C(Cc1ccccc1)Nc1cccc(N=Cc2ccccc2O)c1`, the growth is 107% in assay [1]; 104% in [2]; 108% in assay [3]; 115% in assay [4]; 107% in [5]; 88.1% in assay [6]. Besides, the growth in assay [10] was 91.1%; in assay [8], 104%; in [9], 111%.
As to `COc1cc(-c2nc3sccn3c2-c2ccnc(NCCNS(=O)(=O)c3ccc(Cl)cc3)n2)ccc1F`, the growth in assay [1] is 18.7%; in assay [2] it was 8.63% (active); in assay [3], 70.4%; in assay [4], 34.7%; in assay [5] it was 42.2%; in [6], 78.8%. The growth is 30% in [7], 61.8% in assay [8] and 33.8% in [9].
For `C=C(C)[C@@H]1CC[C@]2(C(=O)N3CCN(C)CC3)CC[C@]3(C)[C@H](CC[C@@H]4[C@@]5(C)CC[C@H](OC(=O)c6ccccc6C(=O)O)C(C)(C)[C@@H]5CC[C@]43C)[C@@H]12`, the growth in assay [1] is 99.9%; in assay [2], 99.4%; in [3] it was 101%; in [4], 98%; in assay [5], 103%; in [6], 102%. Besides, the growth in assay [7] was 104%; in assay [8], 101%; in [9], 111%.
With `O=C1/C(=C\c2ccccn2)c2ccccc2N1c1c(Cl)cccc1Cl`, the growth in [1] is 13%; in assay [2], 25.2%; in [3], 61.4%; in [4], 23.3%; in assay [5], -29.3% (active); in [6], -7.93% (active). For the same molecule, the values for the growth in [10], in assay [8] and in assay [9] were 36.8%, -81.4% (active) and -16.1% (active), respectively.
Regarding `N#C/C(=C\c1ccc(-c2cccc(C(F)(F)F)c2)o1)c1ccccc1`, the growth is 79.7% in assay [1]; 77.4% in assay [2]; 86% in assay [3]; 88.1% in [4]; 97.1% in assay [5]; 87.5% in assay [6]. The growth in assay [7] is 94.3%; in [8] it was 99.9%; in assay [9] it was 101%.
As for `O=[N+]([O-])c1ccc(-c2cn3nc(-c4c[nH]c5ccccc45)sc3n2)cc1`, the growth was 88.1% in assay [1]; 90.8% in [2]; 84.9% in assay [3]; 94.6% in assay [4]; 98% in assay [5]; 102% in assay [6]. Moreover, the growth in assay [10] is 80.7%; in [8] it was 103%; in assay [9], 108%.
With `Oc1c(CN2CCC(N3CCCCC3)CC2)cc(Cc2cc(CN3CCC(N4CCCCC4)CC3)c(O)c3ncccc23)c2cccnc12`, the growth was 39.3% in assay [1]; 5.18% (active) in assay [2]; 19.7% in assay [3]; 18.6% in assay [4]; 5.8% (active) in [5]; 30.5% in assay [6]. Also, the values for the growth in assay [7], in [8] and in [9] were 22.9%, 24.4% and -3.12% (active), respectively.
